We go through 96 compounds from PubChem BioAssay AID602449 (Sanford-Burnham Center for Chemical Genomics, 2012).

The whole screen tested about 360,000 compounds, of which about 5,000 (1.4%) were called active.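 How the source made its calls: active means inhibition of 50% or more, scaled per plate between neutral and stimulator controls; inactive means the rest.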 For the sample, actives were picked, then their nearest neighbours and some compounds at random.

The nature of the assay: mitochondrial permeability transition pore inhibitors, primary screen, biochemical, isolated mouse mitochondria, absorbance (AID 602449).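 Further: 0% = DMSO wells given calcium and 100% = 1 mM EGTA wells.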 To be noted: Ca2+ swelling absorbance, 30 min, at 10 µM, hits give high values.
For `CCOc1ccc(OCC)c(NC(=O)CN(C)S(=O)(=O)c2cccc3nsnc23)c1`, the inhibition was -0.3% (inactive).

`O=C(Cc1ccccc1)Nc1c(C(=O)N2CCCCCC2)cnn1-c1ccccc1`: the inhibition was -1.2% (inactive).

For `Cc1ccc(-c2ccc(=O)n(Cc3ccc(F)cc3Cl)n2)cc1`, the inhibition is 0% (inactive).

With `CCCCc1nc(NCc2ccccc2)c(C#N)c2c1CCCC2`, the inhibition was 5.4% (inactive).

As for `O=C(Cc1c(F)cccc1Cl)Nc1ncc([N+](=O)[O-])s1`, the inhibition was 61.9% (active).

Consider `CC(=O)Nc1ccc(CC#N)cc1`, for which the inhibition was 2.1% (inactive).

On to `COc1cccc(NC(=O)CSc2nnc(-c3cccnc3)o2)c1`, for which the inhibition is -1.2% (inactive).

Regarding `Cc1cc(C)c(NC(=O)CS(=O)CC(=O)Nc2cccnc2)c(C)c1` (stereo unspecified), the inhibition was -1.4% (inactive).

In the case of `NC[C@H](Cc1ccccc1)NCCc1cc(C(F)(F)F)cc(C(F)(F)F)c1`, the inhibition was 88.5% (active).

Regarding `O=C(c1ccncc1)N1CCN(S(=O)(=O)c2cccc([N+](=O)[O-])c2)CC1`, the inhibition is -0.5% (inactive).

Turning to `NNC(=O)COc1ccc(C2SCCS2)cc1`, the inhibition was -1% (inactive).

Consider `CCn1nnc(NC(=O)c2c(OC)cccc2OC)n1`, for which the inhibition was -1% (inactive).

In the case of `COc1ccc(-n2c(C)cc(C(=O)CSc3nnc(-c4cccs4)o3)c2C)cc1`, the inhibition is 91% (active).

Take `CC12CN3CCN(CC(C3)/C1=N\NC(=O)c1ccccc1N)C2`: the inhibition was 2.6% (inactive).

Turning to `CSc1ncccc1C(=O)Nc1nc2ccc(F)cc2s1`, the inhibition is 5.6% (inactive).

Turning to `O=C(COC(=O)CNC(=O)c1ccco1)Nc1ccc(F)cc1`, the inhibition is -1.2% (inactive).

For `CC1(C)S[C@@H]2[C@H](NC(=O)COc3ccccc3)C(=O)N2C1C(=O)OCc1ccccc1` (stereo partly specified), the inhibition was 2.2% (inactive).

As for `O=S(=O)(N1CCCCC1)N1CCNCC1`, the inhibition was 1.7% (inactive).

For the compound `O=C(COC(=O)c1ccccc1NC(=O)c1ccco1)Nc1ccc2c(c1)OC(F)(F)O2`, the inhibition is 60.9% (active).

For the compound `O=C1c2ccccc2C(Nc2ccc3c(c2)OCCO3)N1Cc1ccco1` (stereo unspecified), the inhibition was 3% (inactive).

As for `COc1cccc(C(NC(C)=O)c2nc(-c3cnc4ccccc4c3)cs2)c1` (stereo unspecified), the inhibition was 0.4% (inactive).

Regarding `S=C(Nc1cccc(Cl)c1)Nc1ccc2cn[nH]c2c1`, the inhibition was 55% (active).

For the compound `CCN(C(=O)CSc1nnc(-c2ccc(OC(F)F)cc2)n1N)C1CCS(=O)(=O)C1` (stereo unspecified), the inhibition is -1.1% (inactive).

Turning to `Cc1ccc(-c2cc(C(=O)NCc3cn(C)nc3C)c3cc(Br)ccc3n2)cc1`, the inhibition is 1.7% (inactive).

As for `CCCCNC(=O)CSc1nc2ccc(NC(=O)CSc3nnc(COc4ccccc4C)n3C)cc2s1`, the inhibition is 4.8% (inactive).

With `COc1cccc(C(O)c2ncc(-c3ccc4ccccc4c3)[nH]2)c1` (stereo unspecified), the inhibition was -0.1% (inactive).

For the compound `COc1cc(OC)cc(/C(N)=N/O)c1`, the inhibition was 0.6% (inactive).

Regarding `CN(Cc1c(F)cccc1Cl)S(=O)(=O)c1cccs1`, the inhibition was -1.8% (inactive).

For `Cc1cc(C)cc(NS(=O)(=O)c2ccc(Oc3ncc(C(F)(F)F)cc3Cl)cc2)c1`, the inhibition was 50.8% (active).

As for `COc1cc(OC)cc(-c2c(-c3cccs3)c3cc(-c4ccc(OC)nc4)ccc3n2C)c1`, the inhibition is -0.4% (inactive).

In the case of `O=C(CN1C(=O)NC2(CCCCCCC2)C1=O)NCc1ccc(F)cc1`, the inhibition was -0.5% (inactive).

With `O=C(CSc1n[nH]c(-c2cccnc2)n1)Nc1ccc(Cl)cc1`, the inhibition is 1.2% (inactive).

On to `COc1ccc(NC(=O)Nc2ccc3nsnc3c2)cc1`, for which the inhibition was 87.9% (active).

Take `CC(=O)Nc1cc(-c2ccc(N3CCN(C)CC3)cc2)cn2c(-c3cccc(C(=O)N(C)C)c3)cnc12`: the inhibition is 0.5% (inactive).

As to `COc1cc(C(=O)NNC(=O)CN2C(=O)NC3(CCCC3)C2=O)cc(OC)c1OC`, the inhibition was -0.8% (inactive).

`COc1ccc(C(=O)c2c(C)oc3cc([N+](=O)[O-])c(O)c([N+](=O)[O-])c23)cc1`: the inhibition is 3.3% (inactive).

On to `Cc1ccccc1C1CC(c2cccs2)=NN1S(C)(=O)=O` (stereo unspecified), for which the inhibition is -0.3% (inactive).

As for `CS(=O)(=O)c1ccccc1C(=O)Nc1ccc2sccc2c1`, the inhibition was -0.4% (inactive).

On to `COc1cccc(CNc2nc3cc(-c4csc5ccccc45)sc3c(=O)n2C)c1`, for which the inhibition was 2.5% (inactive).

As to `CCc1ccc(C(=O)NNC(=O)C2CCN(c3ncnc4sc(C)c(C)c34)CC2)cc1`, the inhibition is -0.3% (inactive).

On to `FC(F)(F)COc1nc(N2CCCCC2)nc(N2CCNCC2)n1`, for which the inhibition was 78.3% (active).

For `CN(CC(=O)Nc1ccc(OC(F)(F)F)cc1)C(=O)C1CCC1`, the inhibition was -0.8% (inactive).

For `COCCNC(=O)CSc1nc2sccc2c(=O)n1-c1ccccc1`, the inhibition was 0% (inactive).

For the compound `O=C(COc1ccccc1F)NNC(=O)c1cc(Br)ccc1Cl`, the inhibition is -1.8% (inactive).

For `Cc1ccc(F)cc1NC(=O)CSCc1c(C)noc1C`, the inhibition is -0.3% (inactive).

Turning to `Cc1ccc(S(=O)(=O)CCC(=O)Nc2nnc(CC(C)C)s2)cc1`, the inhibition was 0.4% (inactive).

On to `O=C(NCc1ccccn1)c1cnc2sccn2c1=O`, for which the inhibition is -2.8% (inactive).

With `CC(=O)c1c(C)[nH]c(C(=O)COC(=O)c2cccc(S(=O)(=O)N(C)c3ccccc3)c2)c1C`, the inhibition was 99.3% (active).

On to `Cc1cc(Cl)ccc1NC(=S)NCCCN1CCCC1=O`, for which the inhibition was 0.5% (inactive).

Regarding `O=C(COc1ccc(Cl)cc1)Nc1ccc2c(c1)OCO2`, the inhibition was -0.4% (inactive).

As to `NC1=NC[C@@H](Cc2ccc(O)cc2)N1CC1CCCCC1`, the inhibition was 0.7% (inactive).

Take `Cc1cc(C(=O)COC(=O)C2CC2)c(C)n1-c1ccc(F)cc1`: the inhibition was 0.2% (inactive).

In the case of `O=C(Cc1ccc(-n2c(=O)[nH]c3ccccc3c2=O)cc1)N1CCN(c2cccc(Cl)c2)CC1`, the inhibition was 53% (active).

With `Cc1ccnc(NC(=O)CCC(=O)N(CC(=O)NCc2ccccc2)Cc2ccco2)c1`, the inhibition is -0.3% (inactive).

With `Cc1occc1-c1nnc(SCC(=O)NC2(C#N)CCCC2)n1C`, the inhibition is -0.8% (inactive).

Take `COc1ccccc1N1CCN(Cc2ccc(OC)c3ccccc23)CC1`: the inhibition is 1.3% (inactive).

Take `Cc1onc(-c2ccccc2)c1C(=O)NNC(=S)NC(=O)c1ccc(F)cc1`: the inhibition was 90.1% (active).

In the case of `O=C(CNC1CCCCC1)NCC1(c2ccccc2)CCCC1`, the inhibition was -0.9% (inactive).

Take `Cc1cc(C=O)c(C)n1-c1ccc(NC2CCCCC2)c([N+](=O)[O-])c1`: the inhibition was 80.6% (active).

In the case of `CCOC(=O)N1CCN(C(=O)c2ccc3c(c2)N(Cc2ccc(C)cc2)CCS3)CC1`, the inhibition is 89% (active).

Consider `COc1cc(S(=O)(=O)Nc2ncn[nH]2)ccc1Cl`, for which the inhibition is -1.7% (inactive).

Turning to `C/C(=N\NC(=S)NCc1ccccc1)c1ccc(Cl)cc1`, the inhibition was 3.5% (inactive).

In the case of `CCC(C)[C@H]1COCCS(=O)(=O)N1Cc1ccc(C)cc1` (stereo partly specified), the inhibition is -0.2% (inactive).

`CCc1nc2c(OCc3ccc(C(F)(F)F)cc3)cccn2c1N(C)C(=O)CC(C)C`: the inhibition is 0.1% (inactive).

`O=C(Nc1cc(S(=O)(=O)N2CCCCC2)ccc1Cl)C1COc2ccccc2O1` (stereo unspecified): the inhibition is -0.4% (inactive).

Consider `CCCCCc1c(-c2cccc(Br)c2)ncn1CCc1ccccc1OC`, for which the inhibition was 1.3% (inactive).

As for `COc1cccc(-c2cnc(OC(C)(C)C)nc2OC(C)(C)C)c1`, the inhibition is -0.3% (inactive).

In the case of `Cc1cc(Cl)c2oc(C(=O)NC(C)c3ccncn3)c(C)c2c1` (stereo unspecified), the inhibition was -0.4% (inactive).

As for `CCN1/C(=C\c2ccc3ccccc3[n+]2CC)Sc2cc(C)ccc21`, the inhibition was 101% (active).

Regarding `Cc1ccc(CS(=O)(=O)CCC(=O)NC2CC2)cc1`, the inhibition was -1.1% (inactive).

As for `CNC(=O)Nc1cc(C(C)(C)C)no1`, the inhibition was -2.3% (inactive).

With `Cc1cc2ncn(CCCCOc3ccccc3)c2cc1C`, the inhibition is 77.9% (active).

For the compound `Cc1ccc(N(Cc2cc(=O)[nH]c3ccccc23)C(=O)CCl)cc1`, the inhibition is -0.5% (inactive).

Regarding `COc1cccc(NC(=O)C(Sc2nnnn2C)c2ccccc2)c1` (stereo unspecified), the inhibition was -1.4% (inactive).

Consider `O=S(=O)(NC(=S)Nc1ccccc1)c1ccc(F)cc1`, for which the inhibition is -0.7% (inactive).

`O=C(Nc1cc(S(=O)(=O)N2CCOCC2)ccc1Cl)c1cc(=O)c2ccccc2o1`: the inhibition was -1.5% (inactive).

Turning to `CCCS(=O)(=O)NC(=O)C1(C)CCCN(C(=O)c2ccnc(Cl)c2)C1` (stereo unspecified), the inhibition is -0.3% (inactive).

As for `O=C(NC(=S)NC1CCS(=O)(=O)C1)c1cccc([N+](=O)[O-])c1` (stereo unspecified), the inhibition was -0.7% (inactive).

Take `O=C(Nc1cccc(Cl)c1)c1cncn1-c1ccc(F)cc1`: the inhibition was -1.7% (inactive).

`O=S(=O)(Nc1ccccc1Br)c1cccs1`: the inhibition is 1.3% (inactive).

Take `O=c1c2ccccc2nc2n1C(CSCc1ccccc1)CS2` (stereo unspecified): the inhibition is 52.1% (active).

As for `O=C(C1Cc2ccccc2CN1C(=O)c1ccco1)N1CCN(c2ccccc2)CC1` (stereo unspecified), the inhibition is 0.7% (inactive).

As for `COc1cc(SC)ccc1C(=O)Nc1nc(C)cs1`, the inhibition was 0.2% (inactive).

As to `NC(N)=N/N=C/c1ccc(OCc2ccc(Cl)cc2Cl)cc1`, the inhibition was 6% (inactive).

`CCN(CC)S(=O)(=O)c1ccc(N(C)CCc2ccc(OC)c(OC)c2)nc1`: the inhibition was -2% (inactive).

Consider `C/C(=N/NC(=O)c1cc(Cl)ccc1O)C12CC3CC(CC(C3)C1)C2`, for which the inhibition is 9.3% (inactive).

As to `S=C(NCc1cccs1)Nc1ccc(Cl)cc1`, the inhibition is 23.7% (inactive).

For `CCC1C=C(c2ccccc2)C=CN=C1N(CC)CC` (stereo unspecified), the inhibition is -0.1% (inactive).

In the case of `CCc1ccccc1NC(=O)CN(C)C(=O)COc1ccc(C)nc1[N+](=O)[O-]`, the inhibition is 14.3% (inactive).

Consider `Cc1nnc(SC(C(=O)c2ccccc2)c2ccccc2)[nH]c1=O` (stereo unspecified), for which the inhibition was 1.4% (inactive).

Turning to `COc1ccc(C2=NS(=O)(=O)N(C)C(C(=O)NC(C)c3ccccc3)=C2)cc1` (stereo unspecified), the inhibition is -1.4% (inactive).

Regarding `Cc1c(NC(=S)NCc2ccc(F)cc2)cccc1[N+](=O)[O-]`, the inhibition was 96.5% (active).

With `CCCOc1ccc(C(=O)C(CCC(CNCC)C(=O)c2ccc(OCCC)cc2)CNCC)cc1` (stereo unspecified), the inhibition is 73.6% (active).

As for `CC(=O)c1c(C)[nH]c(C(=O)OCC(=O)Nc2c(C)cccc2C)c1C`, the inhibition is 1.5% (inactive).

Turning to `Cc1nc2c(-c3ccccc3)c(C)[nH]n2c(=O)c1Cl`, the inhibition was -1% (inactive).

In the case of `OC(COc1ccc(CN2CCSCC2)cc1)CN1CCCCC1` (stereo unspecified), the inhibition is 1.1% (inactive).

A word on the inhibition: it is the relative decrease from the control value, in per cent.
